In PubChem BioAssay AID463173 (ICCB-Longwood Screening Facility, Harvard Medical School, 2010):
Among all 52,000 compounds or so, about 4,300 (8.3%) were called active. Cut-off read from the data, not from the text of the source: active = survival mostly below about 52% (no sharp cut-off); inactive = mostly above about 56%. The sample as a whole holds a higher share of actives than the screen did.

Tested on: DeltatarO mutant
Assay: growth inhibition of S. aureus wild type versus tarO mutant, primary screen, teichoic acid synthesis inhibitors, RN4220, OD600 (AID 463173)
Details: OD600, 18 h, hits give low values, screened at 18.75 µg/mL (by protocol)

Structure (SMILES) | survival
Cc1ncc(CO)c2c1Oc1nc(-c3ccc(F)cc3)nc(SCc3ccc(F)cc3Cl)c1C2 | 58% (inactive)
Brc1ccccc1-n1ncc2c1ncn1nc(Cc3ccccc3)nc21 | 74% (inactive)
COc1ccc(NC(=O)CC2Nc3ccccc3NC2=O)cc1 (configuration not stated) | 61% (active)
CCOc1ccccc1NS(=O)(=O)c1ccc(N2CCCCS2(=O)=O)cc1 | 97% (inactive)
Cn1c(=O)c2c(-c3ccccc3)n3c(c2n(C)c1=O)C(c1ccccc1[N+](=O)[O-])Nc1ccccc1-3 (configuration not stated) | 79% (inactive)
Cn1c(=O)nc2n(-c3ccc(Cl)c(Cl)c3)c3cc(Cl)ccc3cc-2c1=O | 87% (inactive)
O=C(Cn1c(=O)c2cc(Cl)ccc2n2nncc12)Nc1ccccc1 | 75% (inactive)
CCCNC(=O)CN1C(=O)COc2ccc(S(=O)(=O)N3CCC(C)CC3)cc21 | 121% (inactive)
CCCCCSc1ncnc2c1sc1nc(N3CCOCC3)c3c(c12)CCCC3 | 69% (inactive)
COc1ccc(C(=O)Nc2nc3c(s2)CCCC3)cc1Cl | 53% (inactive)
CCOC(=O)c1c(NC(=O)/C=C/c2ccc(OCC)cc2)sc2c1CCC2 | 145% (inactive)
CCN(CC)CCn1c(-c2ccccc2)csc1=Nc1ccccc1 | 42% (active)
Cc1ccc2nc(Cl)c3cc(C(=O)N4CCCC(C)C4)sc3c2c1 (configuration not stated) | -7% (active)
CCc1ccc(NC(=O)Cc2csc(COc3cccc(C)c3)n2)cc1 | 88% (inactive)
O=C(CCCSc1nc(-c2ccco2)cc(C(F)(F)F)n1)Nn1cnnc1 | 72% (inactive)
COc1ccc(C(C(=O)NCc2ccccc2)N(C(=O)Cn2nnc3ccccc32)c2ccc(F)cc2)cc1 (configuration not stated) | 49% (inactive)
O=C(NCCc1ccc(Cl)cc1)c1cc2c(s1)-c1ccccc1OC2 | 61% (inactive)
N#Cc1cc2c(=O)n3ccccc3nc2n(-c2nnc(SCc3ccccc3F)s2)c1=O | 81% (inactive)
COC(=O)c1ccc(-n2nnc(-c3nc(-c4ccc5c(c4)OCO5)no3)c2C)cc1 | 82% (inactive)

Structure (SMILES) | survival
COC(=O)c1sc(NC(=O)/C=C/c2ccc(OC)c(OC)c2)c(C(=O)OC)c1C | 37% (active)
CC1=C(c2ccc(C)c(C)c2)S(=O)(=O)N(Cc2ccc(C(=O)NCc3ccc(C)cc3)cc2)C1=O | 92% (inactive)
COc1cccc(N2CC(NC(=O)c3ccco3)CC2=O)c1 (configuration not stated) | 37% (active)
CCOC(=O)c1ccc(NC(=O)c2cnn(-c3ccc(C)cc3C)c2C2CCN(C(=O)OC(C)(C)C)CC2)cc1 | 93% (inactive)
Cc1cc(C)c2sc(NC(=O)c3ccc(S(=O)(=O)N4CCOCC4)cc3)nc2c1 | 101% (inactive)
CCC(C(=O)NCc1ccccc1OC)n1nc(C)n2c(cc3sccc32)c1=O (configuration not stated) | 82% (inactive)
CC(C)c1ccc(OC(=O)c2cc(-c3ccc(Cl)cc3)on2)cc1 | 98% (inactive)
Cc1ccc(Cn2c(C)c3cnn(CC(=O)N4CCN(c5ccc(F)cc5)CC4)c(=O)c3c2C)cc1 | 71% (inactive)
Cc1ccc(CNC(=O)COCc2cc(-c3ccc4c(c3)OCO4)on2)cc1 | 75% (inactive)
COc1ccc(C(=O)NC(c2ccc(Cl)cc2)c2cc(Cl)c3cccnc3c2O)cc1 (configuration not stated) | 88% (inactive)
CCC1(CC)Cc2ccccc2-c2nc(NCCCO)[nH]c(=O)c21 | 82% (inactive)
CCOC(=O)c1cnc2ccc(OCC)cc2c1Nc1ccc(OCc2ccccc2Cl)cc1 | 9% (active)
Cc1cccc(N(CC(O)Cn2c3ccccc3c3ccccc32)S(=O)(=O)c2ccc(F)cc2)c1 (configuration not stated) | 58% (inactive)
CCc1ccc(OCC(=O)Nc2cc(-c3nc4cc(C)ccc4o3)ccc2C)cc1 | 65% (inactive)
CCOC(=O)c1c(-c2ccc(C)cc2)csc1NC(=O)c1cc(-c2ccc(C)c(F)c2)on1 | 55% (inactive)
CSc1ccc(C2c3c(oc4cc(C)cc(C)c4c3=O)C(=O)N2Cc2ccco2)cc1 (configuration not stated) | 57% (inactive)
CCC(=O)n1nc(-c2cccnc2)nc1NCc1ccc(F)cc1 | 88% (inactive)
CCOc1ccc(-c2csc(-c3nc(-c4ccc(Br)s4)cs3)n2)cc1 | 83% (inactive)
Cc1ccc(S(=O)(=O)NCCc2cn3ccsc3n2)cc1 | 64% (inactive)

Structure (SMILES) | survival
Cc1ccc(-c2nnc(Nc3cccc(Cl)c3)c3ccccc23)cc1S(=O)(=O)N1CCCCC1 | 65% (inactive)
CCCOC(=O)c1ccc2c(c1)C(=O)N(c1ccccc1)C2=O | 78% (inactive)
CCOC(=O)c1csc2c1CCC/C2=N/OC(C)=O | 86% (inactive)
CCOC(=O)c1cccc(NC(=O)CCS(=O)(=O)c2ccc3c(c2)CC(=O)N3C)c1 | 102% (inactive)
CCC1CN(C(=O)N2CCC(C(=O)Nc3ccccc3F)CC2)c2ccccc2O1 (configuration not stated) | 74% (inactive)
Cc1ccc2cccc(NC(=O)COc3ccccc3Cl)c2n1 | 179% (inactive)
CCCCOc1ccc(Cn2c(=O)oc3ccc(C)cc32)cc1OC | 36% (active)
CCOc1ccccc1NC(=O)COC(=O)CC(C)(C)CC1=NS(=O)(=O)c2ccccc2N1 | 79% (inactive)
Cc1ccn2c(NC(=O)c3cccc(Cl)c3)c(-c3ccccc3)nc2c1 | 65% (inactive)
CCOc1ccc(NC(=O)CC2Nc3cccc4cccc(c34)NC2=O)cc1 (configuration not stated) | 37% (active)
CCc1cccc(NC(=O)CCC(=O)N2CCSc3ccccc32)c1 | 57% (inactive)
Fc1ccc(-c2cn3cc(Cc4ccccc4)sc3n2)cc1 | 81% (inactive)
Cc1ccc(NC(=O)c2nc(S(=O)(=O)Cc3ccc(F)cc3)ncc2Cl)cc1C | 84% (inactive)
COc1cc(NC(=O)N2CCSc3ccccc32)cc(OC)c1OC | 52% (active)
CCOC(=O)c1c(C)oc2ncnc(Nc3ccc(CC)cc3)c12 | 85% (inactive)
COc1cc(Cl)c(C)cc1NC(=O)c1cc(S(=O)(=O)N2CCCC2)ccc1F | 37% (active)
Cc1ccc(-c2nnc(Nc3ccc(C(N)=O)cc3)c3ccccc23)cc1S(=O)(=O)N1CCCCC1 | 128% (inactive)
COc1ccc(-n2c(SCC(=O)NC3CCCCC3)nc3c([nH]c4ccccc43)c2=O)cc1 | 37% (active)
COc1cccc(CSc2nnc(-c3ccc(F)cc3)o2)c1 | 90% (inactive)
